We go through 40 compounds from PubChem BioAssay (Tox21).

Unmarked numbers belong to inactive results. Calls of active or inactive are those of the source. Calls come from the whole dose curve; as a rule, active = well fitted activation curve with a large enough effect in the repeat runs; inconclusive = weak or mixed curves; inactive = flat fitted curve, though single readings scatter.
% is set by controls: 0 for no effect and ±100 for the full control effect; potency is the fitted concentration of half-maximal effect.

A short description of the test: A CellTox Green Cytotoxicity Assay to monitor cytotoxicity in HepG2 cells - 0 hour (AID 1224882). Note: nearly all actives have a fitted effect of over 35% in size. The conditions noted are these: CellTox Green fluorescence; series mostly up to 76.8 µM; cytotoxicity: at the top concentration. From the text:
National Center for Advancing Translational Sciences [NCATS]
NIH Chemical Genomics Center [NCGC]
U.S. Environmental Protection Agency [EPA]
National Institutes of Environmental Health Sciences [NIEHS]
National Toxicology Program [NTP]
Cell-based models are critical for drug discovery. Determining the natural cytotoxic effects resulting from test compounds is an essential research activity. A CellTox Green Cytotoxicity Assay to monitor cytotoxicity in real time of continues cell culture during 40 hours of the compound treatment was used to screen Tox21 10K library compounds in HepG2 cells. CellTox Green Cytotoxicity Assay is a nonlytic, homogeneous, biofluorescent method to measure cytotoxicity in cell culture after experimental manipulation. The assay system uses a proprietary asymmetric cyanine dye that is excluded from viable cells but preferentially stains the dead cell's DNA. […] Viable cells produce no appreciable increases in fluorescence. Therefore, the fluorescence signal produced by the binding interaction with dead cell DNA is proportional to cytotoxicity.
The mixture of HepG2 cell suspension and reagents were dispensed at 600cells/6 ul/well in 1536-well tissue culture treated black solid bottom plates using a Multidrop dispenser. After the assay plates were incubated at a 37 C/5% CO2 incubator for 5 hours, 23 nL of compounds dissolved in DMSO, positive and negative controls was transferred to the assay plate by a pintool work station. The plates were incubated at 37 C for 40 hours. The fluorescence intensity were measured at 0h, 8h, 16h, 24h, 32h and 40h time points using ViewLux plate reader during compound treatment.
`Cc1cc2c(s1)Nc1ccccc1N=C2N1CCN(C)CC1`: the “cytotoxicity” value is -0.872% [at 35.3 µM].

Turning to `CC1=CC(=O)CC(C)(C)C1=O`, the “cytotoxicity” value was 0.168%. On the same count and under the same terms, in the case of `O=[N+]([O-])c1nccn1CO[C@@H](CO)[C@H](O)CO` it was -2.52% [at 35.3 µM]; in that of `CC(C)(C)c1ccc(OC(=O)c2ccccc2O)cc1`, -6.8%; in that of `CCC(=O)c1ccc2c(c1)N(CCCN(C)C)c1ccccc1S2`, -16.3% [at 35.3 µM]. On to `Cc1cc(NS(=O)(=O)c2ccc(N)cc2)nc(C)n1`, for which the “cytotoxicity” value is -0.423% [at 35.3 µM]. Turning to `Cc1ccsc1C(=CCCN1CCC[C@@H](C(=O)O)C1)c1sccc1C`, the “cytotoxicity” value was -12.2% [at 35.3 µM]. Still for that read-out and setting: next, `CCOC(=O)c1cc(=O)c2c(OCC(COc3cccc4oc(C(=O)OCC)cc(=O)c34)OC(=O)[C@@H](N)CCCCN)cccc2o1`: -2.4% [at 35.3 µM]; `CCOc1ccc(NC(N)=O)cc1`: -3.87%.

Regarding `CCCN(CCC)C(=O)C(CCC(=O)O)NC(=O)c1ccccc1` (stereo not given), the “cytotoxicity” value is -2.38% [at 35.3 µM]. On the same count and under the same terms, next, `CCCCCCCCCCCCCCCCOP(=O)([O-])OCC[N+](C)(C)C`: 4.92% [at 35.3 µM]; `CC(Oc1c(Cl)cccc1Cl)C1=NCCN1` (stereo not given): 0.541% [at 35.3 µM]; `C1CCOC1`: -2.95%. The same measure, in the same setting: next, `CN1CCC[C@@H]1Cc1c[nH]c2ccc(CCS(=O)(=O)c3ccccc3)cc12`: -11.2% [at 35.3 µM]; `CCc1nnc(NS(=O)(=O)c2ccc(N)cc2)s1`: 5.94% [at 35.3 µM]; `c1ccc(CN(CC2=NCCN2)c2ccccc2)cc1`: 15.9% [at 35.3 µM]. On the same count and under the same terms, next, `CCOC(=O)[C@H](CCc1ccccc1)N[C@@H](C)C(=O)N1Cc2cc(OC)c(OC)cc2C[C@H]1C(=O)O`: 0.371% [at 35.3 µM]. Take `Cc1ccc(C=O)s1`: the Potency was 43.6 µM (active).

For `CCCOc1ccc2c(c1)CC[C@@H]1[C@@H]2CC[C@]2(C)C(OC)CC[C@@H]12` (stereo not given in full), the “cytotoxicity” value was -10.9% [at 35.3 µM].

Turning to `CCCCCCCCCC/C=C/C#N`, the “cytotoxicity” value is -0.606%. Still for that read-out and setting: next, `OCc1ccccc1O`: 0.31% [at 35.3 µM]; `CC(C)(CO)[C@@H](O)C(=O)NCCC(=O)O`: 5.4%.

Take `COc1cc(N)c(Cl)cc1C(=O)NC1CCN(Cc2ccccc2)CC1`: the “cytotoxicity” value was -7.3% [at 35.3 µM]. On the same count and under the same terms, next, `Cc1ccc([N+](=O)[O-])cc1Cl`: -5.64%. On the same count and under the same terms, next, `CCCS(=O)c1ccc2nc(NC(=O)OC)[nH]c2c1` (stereo not given): -2.7% [at 35.3 µM]; `COc1cc(C)ccc1C(C)C`: 5.54%; `NC(=O)Cc1cccc(C(=O)c2ccccc2)c1N`: -3.92% [at 35.3 µM].

In the case of `CC(C)(C)c1cccc(O)c1`, the “cytotoxicity” value was -2.38%. In the case of `CN1[C@@H]2CC[C@H]1CC(OC(=O)c1c[nH]c3ccccc13)C2` (stereo not given in full), the “cytotoxicity” value is 2.17% [at 35.3 µM]. On the same count and under the same terms, next, `CC(C)Nc1nc(N)nc(Cl)n1`: -3.18%. Same read-out and setting: next, `Cc1cccc(C)c1NC(=O)CN1CCCCCC1`: 0.898% [at 35.3 µM]. Regarding `CC1(O)CSC(C)(O)CS1` (stereo not given), the “cytotoxicity” value is 1.3%.

With `CC(=O)Oc1cc(C(C)C)c(OCCN(C)C)cc1C`, the “cytotoxicity” value is -0.889% [at 35.3 µM].

In the case of `CCOC(=O)C1CC(=O)C(=C(O)C2CC2)C(=O)C1` (stereo not given), the “cytotoxicity” value was 5.87%. Same read-out and setting: next, `CC[C@H]1CC[C@H](NCc2cc3c(cc2OC)[C@H]2C[C@H]2C(=O)N3C)[C@H](c2ccccc2)N1`: 5.2%. On the same count and under the same terms, next, `COc1cc2c(cc1N)oc1ccccc12`: 0.781%; `NC1=NCC2c3ccccc3Cc3ccccc3N12` (stereo not given): -32.2% [at 35.3 µM]. Still for that read-out and setting: next, `CCN(CC)CC1CCCCN1CC(=O)N1c2ccccc2C(=O)Nc2cccnc21` (stereo not given): 0.761% [at 35.3 µM]; `CN1CCN(c2c(F)cc3c(=O)c(C(=O)O)cn(CCF)c3c2F)CC1`: 3.32% [at 35.3 µM]; `CC(C)C1=CC2=CC[C@@H]3[C@](C)(CCC[C@@]3(C)C(=O)O)[C@H]2CC1`: 3.15%.
